Bioassay records (PubChem)
A selection: hits, their analogues and other compounds. The true share with any hit is near 21%.
D3 ag = agonists of human D3 dopamine receptor; P35462; D3R DiscoveRx beta-arrestin cells, luminescence, 90 min; max activation, %; actives 0.58% (n = 410,000); AID 652048; in the data active = max activation above about 30%; note: 0% is about no effect
Target sequence (P35462 whole entry, looked up): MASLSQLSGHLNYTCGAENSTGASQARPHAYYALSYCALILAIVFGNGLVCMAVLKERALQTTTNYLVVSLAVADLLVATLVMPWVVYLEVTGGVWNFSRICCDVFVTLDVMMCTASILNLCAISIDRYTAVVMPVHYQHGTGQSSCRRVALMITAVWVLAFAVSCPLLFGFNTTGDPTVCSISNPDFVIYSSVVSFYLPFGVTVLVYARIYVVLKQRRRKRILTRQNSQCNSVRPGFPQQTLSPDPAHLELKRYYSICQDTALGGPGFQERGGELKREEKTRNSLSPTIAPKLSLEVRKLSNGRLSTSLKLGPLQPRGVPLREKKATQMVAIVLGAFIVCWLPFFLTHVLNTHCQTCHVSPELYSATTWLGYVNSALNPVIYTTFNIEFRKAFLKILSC
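Agonist-mode cell screen: cells plated at 1500/well and incubated overnight at 37 °C, then exposed to library compounds for 90 min at 37 °C. Detection reagent was added for 30–60 min at room temperature, and luminescence was read.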
DRD3 antagonist = D3 dopamine receptor (human) antagonism; P35462; D3R cells, DiscoveRx beta-arrestin luminescence, antagonist mode; hits give low values; max response, negative = inhibition, %; actives 2.5% (n = 360,000); AID 652054; in the data active = max response below about -50%; inconclusive = no clear call, values can overlap the other calls; note: % is set by controls: 0 for no effect and ±100 for the full control effect
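Cells plated overnight at 1500 cells/well, then exposed to library compounds with dopamine controls for 90 minutes at 37 degrees C. DiscoveRx reagent added for 30–60 minutes at room temperature; luminescence read, quantitative HTS format.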
DT40 TDP1 CPT = growth inhibition of DT40 Tdp1-/-;hTDP1 cells with camptothecin (screen for TDP1 inhibitors) | chicken DT40 Tdp1-/-;hTDP1 cells + 20 nM CPT, ATP luminescence, 48 h | Potency, µM (top dose mostly 46.2 µM), for the others: at the highest dose activity change, negative = growth inhibition, most hits filed as inhibitors | actives 12% (n = 420,000); note: potency is the fitted concentration of half-maximal effect; % is set by controls: 0 for no effect and ±100 for the full control effect; nearly all actives have a fitted effect of over 55% in size
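Chicken DT40 Tdp1-/- cells stably complemented with human TDP1 were seeded at 400 cells/well in medium containing 20 nM camptothecin, exposed to pin-transferred compounds, and grown at 37 °C for at least 48 hr. Viability was read as ATP luminescence.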
IL1B secr inh = blocks inflammasome-driven IL-1 beta release; activity change, % at 57.5 µM; AID 743279; actives 4.7% (n = 360,000); THP-1 LPS/ATP IL-1B secretion, AlphaLISA, 16 h; hits give low values; in the data active = activity change below about -50%; inconclusive = mostly about -30% to -49%; note: % is set by controls: 0 for no effect and ±100 for the full control effect
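Secreted IL-1B measured by AlphaLISA bead assay after 16 h compound exposure of THP-1 cells; compounds (final up to 57.5 uM) added 1 h before LPS (250 ng/mL) and ATP (1.25 mM) stimulation; lower signal means less secretion.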
ClpP mod = qHTS Assay for Activators of ClpP; ATP-dependent Clp protease proteolytic subunit (Bacillus subtilis (strain 168)), P80244; purified B. subtilis ClpP, FRET peptide cleavage, 20 min; Potency, µM (titrated, usually from 57.5 µM), without a hit: at the highest dose activity change, negative = active; actives 1.9% (n = 340,000); AID 651965, 2013; active = well fitted falling curve with a large enough effect; inconclusive = small, poorly fitted or top-dose-only effect; inactive = no such curve, though single readings can be large or run the other way; note: potency is the fitted concentration of half-maximal effect; the source files actives as falling curves though it sought activators and does not explain the sign; nearly all actives have a fitted effect of over 65% in size
Target sequence (P80244 whole entry, looked up): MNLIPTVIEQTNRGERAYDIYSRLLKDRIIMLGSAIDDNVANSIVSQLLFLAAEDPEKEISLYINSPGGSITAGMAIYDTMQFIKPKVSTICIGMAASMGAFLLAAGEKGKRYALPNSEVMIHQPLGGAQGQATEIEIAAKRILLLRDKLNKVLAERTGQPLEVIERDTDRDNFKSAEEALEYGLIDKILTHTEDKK
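Purified B. subtilis ClpP, 10 microg/mL final in Tris/HCl pH8 with KCl, BSA, glycerol and Tween-20, cleaved an Abz/nitrotyrosine-quenched decapeptide. Fluorescence (ex 320, em 430) was read at 0 and 20 min at room temperature. Delta was normalized to 5.8 microM ADEP and DMSO/no-enzyme controls.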
TDP1 cell noCPT = qHTS for Inhibitors of human tyrosyl-DNA phosphodiesterase 1 (TDP1): qHTS in cells in absence of CPT; AID 686978, 2013; actives 15% (n = 420,000); Potency, µM (highest dose often 46.2 µM), inactives show top-dose activity change, negative = growth inhibition, hits mostly inhibitors; DT40 Tdp1-/- hTDP1 cells, no CPT, ATP luminescence, 48 h; note: potency is the fitted concentration of half-maximal effect; % is set by controls: 0 for no effect and ±100 for the full control effect; nearly all actives have a fitted effect of over 55% in size
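Growth kinetics read by CellTiter-Glo luminescence after ≥48 hr at 37 °C. Cells: DT40 Tdp1-/- stably carrying human TDP1, 400 per well, compound exposure in the absence of CPT (DMSO vehicle).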
Starred values were filed as active, the others as inactive; u = inconclusive; x = no result given; [ ] = remark or other dose. Unless noted, calls come from the whole dose curve; as a rule, active = well fitted inhibition curve with a large enough effect; inconclusive = small, poorly fitted or top-dose-only effect; inactive = flat fitted curve, though single readings scatter.

SMILES	D3 ag	DRD3 antagonist	DT40 TDP1 CPT	IL1B secr inh	ClpP mod	TDP1 cell noCPT
O=C(O)CC(CC(=O)Nc1ccc(-n2ccc(C(F)(F)F)n2)cc1)c1ccccc1 (stereo not drawn)	10	16	12%	25	x	5%
C/C(=N\NC(=O)c1ccccc1O)C1CC1	4	2	-1%	16	x	-13%
Cc1ccc(Sc2ccc(N3CCC(C(=O)Nc4cc(C)cc(C)c4)CC3)nn2)cc1	0	x	-8%	x	-8%	-21%
CC(C)CC1Nc2ncnc(N3CCCCC3)c2N(Cc2ccc(Br)cc2)C1=O (stereo not drawn)	0	-8	u	-5	-2%	16µM*
Cc1cc(C)cc(N2CC(O)=C(c3nc4ccccc4c(=O)[nH]3)C2=N)c1	-1	-2	13µM*	48	x	9.2µM*
C=CCc1c(C)nc(N2CCSCC2)[nH]c1=O	8	8	-16%	14	1%	-14%
CC1C(=O)N(Cc2cn(CC3CCCCC3)nn2)CCS(=O)(=O)N1Cc1ccc(-c2ccc(F)nc2)cc1 (stereo not drawn)	1	8	u	2	0%	-24%
COc1cccc(OC)c1C(=O)Nc1ccc(N2CCN(C(=O)c3cccs3)CC2)cc1	1	-22	-23%	0	-4%	u
COc1ccc(CCNC(=S)N2CCN(S(=O)(=O)c3ccc(C)cc3)CC2)cc1	-4	17	0%	1	0%	-10%
O=[N+]([O-])c1cccc(/C=C/c2ccccn2)c1	-11	-15	-1%	-30	-1%	7%
Cc1ccc(Cl)cc1N1CCN(C(=O)C2CCN(Cc3nc(-c4cccc(Cl)c4)oc3C)CC2)CC1	-8	x	u	x	-5%	15µM*
Cc1ccc(Nc2ncc(C(=O)Nc3ccc(F)cc3F)c3ccccc23)cc1Cl	7	x	16µM*	x	4%	u
COc1ccc(/C=C2\COc3ccccc3C2=O)c(OC)c1	2	7	21µM*	2	x	u
O=C(COC(=O)/C=C/c1ccccc1Cl)NC(=O)NCc1ccccc1	-11	20	u	0	-9%	-29%
CCOC(=O)c1c(S(=O)(=O)N2CCCC(C(=O)Nc3cc(C)ccc3OC)C2)c(C)n(C)c1C (stereo not drawn)	-5	x	u	x	0%	u
Cc1cccc(-c2nc3scc(CCNS(=O)(=O)c4ccc(F)cc4C)n3n2)c1	-14	x	u	x	1%	16µM*
CCOc1ccc(NC(=O)Cn2c(=O)n(Cc3nc(-c4ccccc4)no3)c(=O)c3ccccc32)cc1	2	x	-19%	x	-1%	u
OC1(c2cccnc2)CCN(Cc2ccc3c(c2)CN(Cc2ccsc2)CCO3)CC1	x	x	9%[9.04 µM]	x	x	-23%
Cc1cc(-c2ccc(S(=O)(=O)Nc3cccc(C(F)(F)F)c3)s2)on1	-21	x	21µM*	x	0%	u
N#Cc1c(SCc2ccc(Cl)cc2)sc(C(=O)c2ccccc2)c1N	-5	-23	u	15	-16%	u
O=C(N/N=C\c1c(O)ccc2ccccc12)c1ccc(O)cc1	4	16	u	149	-7%	6.5µM*
C=C(C)C(C)(C#CCN1CCCC1)OC(C)=O (stereo not drawn)	-5	-72*	-23%	-2	-1%	-12%
COc1cc(/C=C/C(=O)OCC(=O)Nc2cc(S(=O)(=O)N3CCOCC3)ccc2Cl)cc(OC)c1OC	-8	16	u	-26	x	u
CCCCc1nnc(NC(=O)c2oc3ccc(OC)cc3c2C)s1	-4	-14	u	-29	32µM*	u
O=C(Nc1ccccc1)Nc1cccc2nsnc12	-4	3	u	-74*	u	u
SMILES	D3 ag	DRD3 antagonist	DT40 TDP1 CPT	IL1B secr inh	ClpP mod	TDP1 cell noCPT
CC(C)CCNC(=O)c1cccc(S(=O)(=O)N2CCc3ccccc32)c1	4	-23	15µM*	16	0%	u
CCCN(CCC)C(=O)Cn1c(=O)n(-c2ccc(Cl)c(Cl)c2)c(=O)c2c(C)c(C(=O)N(C)C)sc21	-3	x	-16%	x	-2%	-6%
COc1cc(S(=O)(=O)Nc2ccc(C)cc2)ccc1N=Cc1c(C)[nH]n(-c2ccc(C)cc2)c1=O	9	6	-23%	-7	0%	13µM*
O=C(COc1ccccc1)Nc1ccc2nc(SCCOc3ccccc3)sc2c1	-7	x	-23%	x	0%	u
c1ccc2c(c1)oc1c(NCCCn3ccnc3)ncnc12	5	23	u	17	-8%	-23%
CC(C)[C@H](NC(=O)c1ccc(C(C)(C)C)cc1)C(=O)Nc1nnc(C2CC2)s1	-9	-27	23µM*	-3	1%	u
COc1ccc(COc2ccccc2C(=O)NCc2ccccc2)cc1F	17	48	u	40	-1%	u
COC(=O)c1ccc(C(=O)OC)c(NC(=O)CCC(=O)O)c1	8	3	6%	0	28µM*	-13%
COc1ccc(Cn2ccc3nc(C)c(C(=O)N4CCN(c5ccccc5OC)CC4)cc3c2=O)cc1	18	x	u	x	-18%	23µM*
O=C(Nc1ccc(N2CCN(C(=O)c3cccs3)CC2)cc1)c1ccc(Br)o1	0	1	u	u	0%	u
C=CCNC(=O)c1ccc2c3n(nc2c1)-c1ccccc1CO3	1	8	15µM*	6	4%	23µM*
O=C(Nc1nccs1)C1Cc2ccccc2CN1S(=O)(=O)c1ccc(F)cc1 (stereo not drawn)	0	2	u	6	-4%	15µM*
Cc1c(N2C(=O)/C(=C/c3ccc(N(C)C)cc3)N(C)C2=S)c(=O)n(-c2ccccc2)n1C	0	0	4%	-22	x	-21%
Cc1cccn2c(=O)c(C(=O)NC3CC(C)CC(C)(C)C3)c(O)nc12 (stereo not drawn)	-2	10	7.3µM*	11	x	7.3µM*
CCOC(=O)c1ccc(Oc2cc(C)nc(Cl)n2)cc1	-10	-2	4%	x	x	-23%
